Consider eight sequences from publication PMC8384837, “Expanding the binding specificity for RNA recognition by a PUF domain”.

Common to all, as to test: yeast three-hybrid, YBZ-1, SC-Leu-His + 0.5 mM 3-AT, 4 days
What all share (settings): tags: N-Gal4 AD-HA kept; label: inside an RPR1-promoter hybrid RNA with tandem MS2 sites; ssRNA

One experiment concerns the target PUM1 PUF domain R1-GHR (Homo sapiens, UniProt Q14671 828-1176, S863G;R864H;Q867R). An outline of the steps:
(§1)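 The interaction score is the logarithmic change in variant frequency from input to selection. It uses log2, with a pseudocount of 1 for absent variants, and frequencies came from PCR-amplified, Illumina-sequenced repeat regions. The libraries were Pumilio-1 PUF domains randomized at the three base-contacting residues per repeat, co-expressed with matching RNA elements in strain YBZ-1 (LexA–MS2 coat fusion, HIS3 reporter). Plating lasted four days on SC-Leu (input) or SC-Leu-His + 0.5 mM 3-AT (selection).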

The next experiment addresses PUM1 PUF domain R8-MHP (Homo sapiens, UniProt Q14671 828-1176, N1122M;Y1123H;Q1126P). An outline of the steps:
as §1

Another experiment addresses PUM1 PUF domain R8-HFD (Homo sapiens, UniProt Q14671 828-1176, N1122H;Y1123F;Q1126D). An outline of the steps: as §1
The target in another experiment is PUM1 PUF domain R5-FRT (Homo sapiens, UniProt Q14671 828-1176, C1007F;Q1011T). The method in brief: as §1
The next experiment deals with T1, PUM1 PUF domain R6-SWD (Homo sapiens, UniProt Q14671 828-1176, N1043S;Y1044W;Q1047D).
T1 sequence: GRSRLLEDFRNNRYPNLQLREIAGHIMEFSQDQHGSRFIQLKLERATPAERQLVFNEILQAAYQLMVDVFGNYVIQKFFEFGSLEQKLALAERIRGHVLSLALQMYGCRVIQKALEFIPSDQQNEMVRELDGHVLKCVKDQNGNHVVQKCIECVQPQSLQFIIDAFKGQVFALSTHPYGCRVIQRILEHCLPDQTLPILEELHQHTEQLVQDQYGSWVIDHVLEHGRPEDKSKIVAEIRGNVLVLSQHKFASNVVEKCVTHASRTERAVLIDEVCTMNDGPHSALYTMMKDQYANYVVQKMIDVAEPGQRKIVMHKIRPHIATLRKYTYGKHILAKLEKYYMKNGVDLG
The method in brief:
as §1

The next experiment addresses PUM1 PUF domain R3-GPK (Homo sapiens, UniProt Q14671 828-1176, C935G;R936P;Q939K). The method in brief:
as §1

The target in a further experiment is PUM1 PUF domain R7-KTE (Homo sapiens, UniProt Q14671 828-1176, S1079K;N1080T). An outline of the steps: as §1
For the next experiment, the target named is PUM1 PUF domain R7-EYN (Homo sapiens, UniProt Q14671 828-1176, S1079E;N1080Y;E1083N). The method in brief:
as §1

The next experiment concerns the target PUM1 PUF domain R7-RGN (Homo sapiens, UniProt Q14671 828-1176, S1079R;N1080G;E1083N). An outline of the steps: as §1
The target in the next experiment is PUM1 PUF domain R5-RAM (Homo sapiens, UniProt Q14671 828-1176, C1007R;R1008A;Q1011M). An outline of the steps: as §1

On to “GGCUAGAACUAGUGGAUCCCCCGGCGCCCGGCGGCUCGAGCCCGGGUAAGUGUAAAUCGUCUGCAUGCCGCCGGGCGCCAUGCCUGCAGGUCGACUCUAGAAAACAUG”, for which the binding signal in the experiment with PUM1 PUF domain R1-GHR is 2.23 log2 enrichment (interaction score).

For “GGCUAGAACUAGUGGAUCCCCCGGCGCCCGGCGGCUCGAGCCCGGGUAAGCGUAAAUAGUCUGCAUGCCGCCGGGCGCCAUGCCUGCAGGUCGACUCUAGAAAACAUG”, the binding signal with PUM1 PUF domain R8-MHP was 2.6 log2 enrichment (interaction score); with PUM1 PUF domain R8-HFD, 2.46 log2 enrichment (interaction score).

With “GGCUAGAACUAGUGGAUCCCCCGGCGCCCGGCGGCUCGAGCCCGGGUAAGUGUUAAUAGUCUGCAUGCCGCCGGGCGCCAUGCCUGCAGGUCGACUCUAGAAAACAUG”, in the experiment with PUM1 PUF domain R5-FRT, the binding signal was 1.56 log2 enrichment (interaction score).

In the case of “GGCUAGAACUAGUGGAUCCCCCGGCGCCCGGCGGCUCGAGCCCGGGUAAGUGGAAAUAGUCUGCAUGCCGCCGGGCGCCAUGCCUGCAGGUCGACUCUAGAAAACAUG”, in the experiment with PUM1 PUF domain R6-SWD, the binding signal was 5.64 log2 enrichment (interaction score).

As for “GGCUAGAACUAGUGGAUCCCCCGGCGCCCGGCGGCUCGAGCCCGGGUAAGUGUAAUUAGUCUGCAUGCCGCCGGGCGCCAUGCCUGCAGGUCGACUCUAGAAAACAUG”, the binding signal in the experiment with PUM1 PUF domain R3-GPK was 3.25 log2 enrichment (interaction score).

In the case of “GGCUAGAACUAGUGGAUCCCCCGGCGCCCGGCGGCUCGAGCCCGGGUAAGUCUAAAUAGUCUGCAUGCCGCCGGGCGCCAUGCCUGCAGGUCGACUCUAGAAAACAUG”, the binding signal is 2.46 log2 enrichment (interaction score) in the experiment with PUM1 PUF domain R7-KTE, 3.13 log2 enrichment (interaction score) with PUM1 PUF domain R7-EYN and 3.02 log2 enrichment (interaction score) in the experiment with PUM1 PUF domain R7-RGN.

Consider “GGCUAGAACUAGUGGAUCCCCCGGCGCCCGGCGGCUCGAGCCCGGGUAAGUGUAAAUUGUCUGCAUGCCGCCGGGCGCCAUGCCUGCAGGUCGACUCUAGAAAACAUG”, for which, in the experiment with PUM1 PUF domain R1-GHR, the binding signal was 1.34 log2 enrichment (interaction score).

With “GGCUAGAACUAGUGGAUCCCCCGGCGCCCGGCGGCUCGAGCCCGGGUAAGUGUCAAUAGUCUGCAUGCCGCCGGGCGCCAUGCCUGCAGGUCGACUCUAGAAAACAUG”, the values for the binding signal with PUM1 PUF domain R5-FRT and with PUM1 PUF domain R5-RAM were 2.21 log2 enrichment (interaction score) and 2.69 log2 enrichment (interaction score), respectively.
